Here are results for 14 compounds from PubChem BioAssay (EPA / NIEHS).

Where “and” joins values, the source holds several entries; their conditions need not be identical. Equal values may be shown once. Records with an inconclusive call do not appear. A structure can be active in one record and inactive in another. Calls of active or inactive are those of the source. How the source made its calls, unless noted: active means hit-call score of the fitted dose curve at least 0.9, where 1 is the maximum; inconclusive means response in the unintended direction; inactive means score below 0.9.

The target of test [1] is Oxysterols receptor LXR-alpha (Homo sapiens) (UniProt Q13133). The experiment in a line: ATG_LXRa_TRANS: Attagene TRANS-FACTORIAL HepG2 Assay for human Liver X Receptor alpha (LXRa) (AID 2282980). The note with it: HepG2 Attagene TRANS reporter, LXRa transactivation. Put shortly:
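Chemical-induced reporter mRNA measured by RT-PCR with fluorescent labelling and capillary electrophoresis after 24 h dosing of transiently transfected HepG2 cells expressing exogenous NR-Gal4 chimeras; increases scored against DMSO baseline.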

In test [2] the target is Oxysterols receptor LXR-beta (Homo sapiens) (UniProt P55055). In words: ATG_LXRb_TRANS: Attagene TRANS-FACTORIAL HepG2 Assay for human Liver X Receptor beta (LXRb) (AID 2282981). The note with it: HepG2 Attagene TRANS GAL4-LXRb reporter, mRNA. Put shortly:
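HepG2 cells transiently transfected with GAL4-UAS reporter units for chimeric NR-Gal4 proteins, dosed for 24 h. Reporter transcripts measured by RT-PCR and capillary electrophoresis; gain-of-signal fitting relative to DMSO.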

Test [3] has as its target Hepatocyte nuclear factor 4-alpha (Homo sapiens) (UniProt P41235). In words: ATG_HNF4a_TRANS: Attagene TRANS-FACTORIAL HepG2 Assay for human Hepatocyte Nuclear Factor 4 alpha (HNF4a) (AID 2282982). Conditions: HepG2 HNF4a transactivation reporter, mRNA readout. Put shortly:
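HepG2 cells transiently transfected with HNF4a-Gal4 chimera and GAL4-UAS reporter units, dosed for 24 h. Reporter mRNA measured by RT-PCR, fluorescent primer extension and capillary electrophoresis; gain-of-signal fitted relative to DMSO.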

Test [4] can be described thus: ATG_M_06_TRANS: Attagene TRANS-FACTORIAL HepG2 Assay for M06 Transcription Factor (Internal Marker) (AID 2282983).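 Further: reporter transcript level by RT-PCR then capillary electrophoresis fluorescence.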 Conditions: HepG2 Attagene TRANS M06 internal marker reporter. Put shortly: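 Cells: HepG2, transient multi-reporter transfection. Exposure: 24 h. Detection: RT-PCR, 6-FAM labelling, HpaI digestion (2 h, 37 °C), capillary electrophoresis. Baseline: DMSO.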

The nature of test [5]: ATG_M_32_TRANS: Attagene TRANS-FACTORIAL HepG2 Assay for M32 Transcription Factor (Internal Marker) (AID 2282984).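 Further: transcript level of a background control reporter unit measured by RT-PCR and capillary electrophoresis.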 The note with it: HepG2 Attagene TRANS M32 internal marker reporter. Put shortly: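 HepG2 cells transiently transfected with GAL4-UAS reporter units, dosed for 24 hours. Reporter mRNA quantified by RT-PCR, 6-FAM labelling, HpaI digestion and capillary electrophoresis; internal-marker signal fitted upward relative to DMSO.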

In test [6] the target is Nuclear receptor subfamily 4 group A member 2 (Homo sapiens) (UniProt P43354). The experiment in a line: ATG_NURR1_TRANS: Attagene TRANS-FACTORIAL HepG2 Assay for human Nuclear Receptor Related Protein 1 (NURR1) (AID 2282985). Conditions: HepG2 Attagene TRANS reporter, mRNA readout. A digest of the protocol: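 HepG2 cells transiently transfected with NURR1-Gal4 chimera and GAL4-UAS reporter units; after 24 hr compound exposure, reporter mRNA quantified by RT-PCR and capillary electrophoresis; gain of signal fitted against DMSO.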

Test [7] deals with Transcriptional activator Myb (Homo sapiens) (UniProt P10242). The experiment in a line: ATG_Myb_CIS: Attagene CIS-FACTORIAL HepG2 Assay for human Myeloblastosis (Myb) Proto-Oncogene Transcription Factor (AID 2282986; active means hit-call score of the fitted dose curve at least 0.9, where 1 is the maximum; inactive means score below 0.9). Conditions: HepG2 Attagene CIS-FACTORIAL Myb reporter transcription; actives raise or lower the signal. Put shortly:
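HepG2 cells were transiently transfected with cis-regulated multiple reporter transcription units reflecting endogenous Myb activity, then exposed to compound for 24 hours. Reporter mRNA was measured by RT-PCR with capillary electrophoresis; bidirectional fitting versus DMSO baseline.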

The target of test [8] is Nuclear respiratory factor 1 (Homo sapiens) (UniProt Q16656). In words: ATG_NRF1_CIS: Attagene CIS-FACTORIAL HepG2 Assay for human Nuclear Respiratory Factor 1 (NRF1) Orphan Gene (AID 2282987; active means hit-call score of the fitted dose curve at least 0.9, where 1 is the maximum; inactive means score below 0.9). The note with it: HepG2 NRF1 cis-element reporter, Attagene multiplex; actives raise or lower the signal. A digest of the protocol:
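HepG2 cells transiently transfected with multiple reporter transcription units under cis-regulatory promoter control, so endogenous transcription-factor activity is read. After 24 h compound exposure, reporter mRNA quantified by RT-PCR, fluorescent labelling, HpaI digestion and capillary electrophoresis; bidirectional fitting versus DMSO.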

A short description of test [9]: ATG_NFI_CIS: Attagene CIS-FACTORIAL HepG2 Assay for human Nuclear Factor I (NFI) (AID 2282989; active means hit-call score of the fitted dose curve at least 0.9, where 1 is the maximum; inactive means score below 0.9). The note with it: HepG2 cis-regulatory reporter, NFI response element transcription; actives raise or lower the signal. A digest of the protocol:
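After transient transfection of HepG2 with cis-promoter reporter constructs and 24 h dosing, RNA is reverse-transcribed, amplified, 6-FAM end-labelled and HpaI-digested before capillary analysis. Bidirectional curve fitting against DMSO.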

As usually defined, the AC50 is the concentration giving half of the maximal activity seen.

Hepatocyte nuclear factor 4-alpha (Homo sapiens), sequence (P41235 whole entry, looked up, the tested form may be a part): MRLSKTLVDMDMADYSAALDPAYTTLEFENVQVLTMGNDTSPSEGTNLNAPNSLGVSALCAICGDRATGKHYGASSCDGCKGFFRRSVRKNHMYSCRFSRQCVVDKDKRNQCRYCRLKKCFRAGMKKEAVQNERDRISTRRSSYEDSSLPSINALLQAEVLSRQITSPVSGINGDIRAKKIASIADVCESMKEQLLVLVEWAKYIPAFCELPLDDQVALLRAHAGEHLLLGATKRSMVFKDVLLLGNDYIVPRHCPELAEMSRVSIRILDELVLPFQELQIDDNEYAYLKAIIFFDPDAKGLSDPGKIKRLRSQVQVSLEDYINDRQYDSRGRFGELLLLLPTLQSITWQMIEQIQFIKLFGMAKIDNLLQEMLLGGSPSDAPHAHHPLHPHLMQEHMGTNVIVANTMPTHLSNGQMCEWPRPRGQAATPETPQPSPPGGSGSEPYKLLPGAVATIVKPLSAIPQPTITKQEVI
Transcriptional activator Myb (Homo sapiens), sequence (P10242 whole entry, looked up): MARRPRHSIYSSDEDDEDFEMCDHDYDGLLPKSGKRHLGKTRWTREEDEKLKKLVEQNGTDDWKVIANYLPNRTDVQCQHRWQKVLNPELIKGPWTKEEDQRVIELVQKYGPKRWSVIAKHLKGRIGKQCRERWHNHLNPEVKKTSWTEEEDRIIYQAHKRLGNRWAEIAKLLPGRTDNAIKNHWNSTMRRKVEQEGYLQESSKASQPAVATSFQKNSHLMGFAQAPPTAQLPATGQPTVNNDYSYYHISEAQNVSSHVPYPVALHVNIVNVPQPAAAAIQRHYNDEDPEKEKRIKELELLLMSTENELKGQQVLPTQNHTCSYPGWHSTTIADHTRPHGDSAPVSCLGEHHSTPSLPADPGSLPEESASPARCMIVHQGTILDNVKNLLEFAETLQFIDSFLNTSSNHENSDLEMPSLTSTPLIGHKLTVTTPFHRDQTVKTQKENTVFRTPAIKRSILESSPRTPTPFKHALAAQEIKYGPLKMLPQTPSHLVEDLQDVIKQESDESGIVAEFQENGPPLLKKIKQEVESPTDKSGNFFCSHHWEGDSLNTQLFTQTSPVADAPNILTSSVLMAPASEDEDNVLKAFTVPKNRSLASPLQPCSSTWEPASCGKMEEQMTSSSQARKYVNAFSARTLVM
Oxysterols receptor LXR-beta (Homo sapiens), sequence (P55055 whole entry, looked up, the tested form may be a part): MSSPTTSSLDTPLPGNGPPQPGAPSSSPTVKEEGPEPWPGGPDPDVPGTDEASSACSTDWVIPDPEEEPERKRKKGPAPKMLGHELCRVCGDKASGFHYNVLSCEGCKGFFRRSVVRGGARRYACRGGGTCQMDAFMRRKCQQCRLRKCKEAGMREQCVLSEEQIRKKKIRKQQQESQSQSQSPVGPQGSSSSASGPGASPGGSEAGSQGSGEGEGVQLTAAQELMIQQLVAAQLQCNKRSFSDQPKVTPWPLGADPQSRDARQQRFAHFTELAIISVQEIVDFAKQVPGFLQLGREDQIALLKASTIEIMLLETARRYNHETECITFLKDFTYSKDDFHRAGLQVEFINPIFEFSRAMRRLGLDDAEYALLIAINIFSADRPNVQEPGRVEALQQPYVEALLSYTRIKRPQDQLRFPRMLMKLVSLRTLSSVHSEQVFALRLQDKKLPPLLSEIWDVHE
Oxysterols receptor LXR-alpha (Homo sapiens), sequence (Q13133 whole entry, looked up, the tested form may be a part): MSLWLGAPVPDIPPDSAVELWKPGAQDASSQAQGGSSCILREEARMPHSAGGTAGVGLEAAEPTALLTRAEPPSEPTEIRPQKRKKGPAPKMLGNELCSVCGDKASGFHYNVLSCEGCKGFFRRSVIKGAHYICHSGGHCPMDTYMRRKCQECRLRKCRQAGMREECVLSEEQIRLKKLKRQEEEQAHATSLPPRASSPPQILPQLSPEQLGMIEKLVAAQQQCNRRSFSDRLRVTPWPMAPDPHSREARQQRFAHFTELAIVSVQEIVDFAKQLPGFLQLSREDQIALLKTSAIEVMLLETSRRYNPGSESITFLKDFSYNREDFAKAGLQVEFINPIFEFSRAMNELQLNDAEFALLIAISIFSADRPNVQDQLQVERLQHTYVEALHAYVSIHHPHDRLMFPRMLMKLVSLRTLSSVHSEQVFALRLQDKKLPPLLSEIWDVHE
Nuclear respiratory factor 1 (Homo sapiens), sequence (Q16656 whole entry, looked up): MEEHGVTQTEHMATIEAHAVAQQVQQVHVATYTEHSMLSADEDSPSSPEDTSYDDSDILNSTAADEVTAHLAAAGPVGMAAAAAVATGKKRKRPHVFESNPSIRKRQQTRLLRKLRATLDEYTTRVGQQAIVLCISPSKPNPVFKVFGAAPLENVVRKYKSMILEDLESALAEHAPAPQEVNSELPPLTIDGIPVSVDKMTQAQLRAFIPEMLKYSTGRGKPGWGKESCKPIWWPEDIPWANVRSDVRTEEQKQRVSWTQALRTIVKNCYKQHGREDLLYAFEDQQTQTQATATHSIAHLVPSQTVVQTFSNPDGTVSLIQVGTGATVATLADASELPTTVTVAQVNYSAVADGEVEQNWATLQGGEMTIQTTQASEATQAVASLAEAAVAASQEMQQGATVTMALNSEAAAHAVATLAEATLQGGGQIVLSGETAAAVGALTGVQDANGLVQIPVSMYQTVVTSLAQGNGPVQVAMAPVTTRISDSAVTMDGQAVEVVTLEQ
Nuclear receptor subfamily 4 group A member 2 (Homo sapiens), sequence (P43354 whole entry, looked up, the tested form may be a part): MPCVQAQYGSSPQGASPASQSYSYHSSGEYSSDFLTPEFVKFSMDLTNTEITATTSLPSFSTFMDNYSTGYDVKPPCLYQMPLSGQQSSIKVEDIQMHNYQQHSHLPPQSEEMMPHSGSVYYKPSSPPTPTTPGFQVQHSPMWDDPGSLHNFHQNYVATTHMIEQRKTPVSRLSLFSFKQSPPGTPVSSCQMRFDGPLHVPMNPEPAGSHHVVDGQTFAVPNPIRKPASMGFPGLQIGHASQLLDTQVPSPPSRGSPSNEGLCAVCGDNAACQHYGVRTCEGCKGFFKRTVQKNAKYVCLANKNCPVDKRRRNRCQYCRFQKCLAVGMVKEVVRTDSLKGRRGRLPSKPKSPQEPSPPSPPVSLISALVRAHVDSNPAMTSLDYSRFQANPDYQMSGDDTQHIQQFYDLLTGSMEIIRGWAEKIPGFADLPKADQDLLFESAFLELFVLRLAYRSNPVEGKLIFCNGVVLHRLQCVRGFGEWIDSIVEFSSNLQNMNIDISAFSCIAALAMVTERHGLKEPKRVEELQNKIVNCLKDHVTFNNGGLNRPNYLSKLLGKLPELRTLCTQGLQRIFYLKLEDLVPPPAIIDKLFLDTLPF

In the case of `N[C@@H](Cc1cc(I)c(Oc2ccc(O)c(I)c2)c(I)c1)C(=O)O`, the outcome in [1], in [2], in test [3], in test [4], in test [5] and in test [6] was inactive. The result in test [7], in test [8] and in test [9] was inactive. Moreover, in test [6], the half-maximal activity concentration (AC50) is 25.8 µM (active).

For `CC1(C)C(C=C(Cl)Cl)C1C(=O)OCc1cccc(Oc2ccccc2)c1` (stereo not drawn), the call in test [1], in test [2], in test [3], in [6], in test [7] and in test [8] was inactive. For the same compound, in [9], the compound was called inactive.

Turning to `CCCCC(CC)CN1C(=O)C2C3C=CC(C3)C2C1=O` (stereo not drawn), the compound was called inactive in [1], in [2], in test [3], in [5], in test [6] and in [7]. Also, the result in test [8] and in test [9] was inactive.

As to `CCCN(CCC)C(=O)SCC`, the compound was called inactive in [1], in [2], in [3], in test [4], in [5] and in [7]. Also, the compound was called inactive in test [8] and in test [9].

Consider `COc1nc(C)nc(NC(=O)NS(=O)(=O)c2ccccc2OCCCl)n1`, for which the results for the AC50 in test [1] and in test [2] were 17.1 µM (active) and 25.6 µM (active), respectively. Also, the compound was classed as inactive in test [2], in test [3], in test [4], in test [6], in test [7] and in [8]. For the same compound, the call in test [9] was inactive.

Turning to `CCCCOC(=O)C(C)Oc1ccc(Oc2ccc(C(F)(F)F)cn2)cc1` (stereo not drawn), the outcome in [1], in [2], in [3], in test [5], in test [6] and in [7] was inactive. In addition, the compound was classed as inactive in [8] and in test [9].

For the compound `CN(C)C(=O)Nc1ccc(Cl)c(Cl)c1`, the call in test [1], in [2], in test [3], in [4], in test [5] and in test [6] was inactive. The result in test [7], in test [8] and in test [9] was inactive.

In the case of `Cc1nn(C)c(Oc2ccccc2)c1C=NOCc1ccc(C(=O)OC(C)(C)C)cc1`, the values for the half-maximal activity concentration (AC50) in test [1], in test [2] and in [9] were 1.31 µM (active), 1.88 µM (active) and 42.4 nM (active), respectively. Further, the result in [3], in [5], in [6], in [7] and in test [8] was inactive.

For the compound `CCCOC(=O)c1ccc(C(=O)OCCC)nc1`, the result in test [1], in test [2], in test [3], in [4], in test [5] and in test [6] was inactive. The result in [7], in test [8] and in test [9] was inactive.

As to `c1ccc(Nc2ccccc2)cc1`, the compound was called inactive in test [1], in test [2], in [3], in [4], in test [5] and in test [7]. Further, the compound was classed as inactive in test [8] and in test [9].

As for `COC(=O)c1ccc(CNS(C)(=O)=O)cc1S(=O)(=O)NC(=O)Nc1nc(OC)cc(OC)n1`, the compound was called inactive in test [1], in [2], in test [3], in test [4], in test [7] and in [8]. For the same compound, the compound was classed as inactive in test [9].

Turning to `CC(C)(c1ccc(O)cc1)c1ccc(O)cc1`, the result in test [1], in [2], in test [3], in test [4], in test [5] and in test [6] was inactive. Further, the compound was called inactive in test [7], in test [8] and in [9]. Besides, the AC50 in test [6] was 44 µM (active); in test [8], 62.2 µM (active); in test [9], 44.2 µM (active) and 37.8 µM (active).

Take `COCCO`: the compound was classed as inactive in [1], in test [2], in test [3], in test [4], in [5] and in [7]. Also, the result in test [8] and in test [9] was inactive.

As for `CCC(C)OC(=O)N1CCCCC1CCO` (stereo not drawn), the outcome in test [1], in test [2], in test [3], in test [6], in test [7] and in [8] was inactive. In addition, the result in test [9] was inactive.
